# Laboratory results taken from PubChem BioAssay.
# “And” between values parts separate entries of the source, which are not always exact repeats. Identical values can stand only once. Results filed as inconclusive are left out. The source made the active and inactive calls. Unless noted, no rule for the calls is given here.
# Key:
# [1] = compounds altering circadian rhythm period length – cell-based, LOPAC library, luminescence reporter (AID 2774); settings: circadian reporter cells, at 7 µM, actives lie on both sides;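 also: values are relative to mean of DMSO wells on each plate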
# [2] = tested on: Hepatitis C virus NS3 helicase; test: blockers of NS3h binding to ssDNA – biochemical, fluorescence polarization, LOPAC1280 library, primary screen (AID 687035; in the data active = inhibition above about 37%); settings: Purified HCV NS3 helicase, Cy5-dT15 ssDNA binding fluorescence polarization; stronger effect = higher value; concentration not given here
# [3] = compounds altering Cy5-DNA-NS3h complex signal – biochemical, LOPAC1280, artefact control for HCV NS3 helicase inhibitor project (AID 687037); settings: Cy5-DNA-NS3h complex fluorescence interference counterscreen
# [4] = tested on: Aerobactin synthetase IucA (Klebsiella pneumoniae); test: inhibition of K. pneumoniae IucA enzyme – biochemical, Tocris library, absorbance (AID 1345561); settings: purified IucA enzyme assay, absorbance (OD) read-out; stronger effect = lower value;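 tested at 8 µM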;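 also: 100% = enzyme without compound and 0% = no enzyme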
# [5] = viability loss with induced miR-34 in A549 – imaging, A549 dox-inducible miR-34, nuclei and caspase counts, primary screen (AID 1347080;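 active = compounds whose cell count with miR-34 switched on is under 0.7 times the count with it off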); settings: A549 miR-34 inducible, Hoechst nuclei count, 48 h
# [6] = blockers of cellular phospholipid synthesis – cell-based, LOPAC library, screen 4, primary screen (AID 1347384); settings: animal cells, phospholipid biosynthesis inhibition screen; at 10 µM
# [7] = galactose survival enhancers in mitochondrial complex I cybrids – cell-based, galactose medium, ATP luminescence, primary screen (AID 1645843;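 active = z-score of at least 1.8 in each of two replicates, scored against plate mean and spread of sample wells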;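 also: positive z means more ATP and so rescue of galactose-driven cybrid death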); settings: complex I mutant cybrid cells, 72 h, stronger effect = higher value
# [8] = viability loss in pontine glioma line – cell-based, SU-DIPG-XVII, MIPE5.0, CellTiter-Glo, qHTS, dose response (AID 1347060; cut-off not given, nearly all actives have AC50 up to about 26 µM); settings: CellTiter-Glo ATP luminescence
# [9] = JHH-DIPG-1 glioma cell viability, MIPE5.0 library, CellTiter-Glo luminescence, qHTS (AID 1347067; cut-off not given, nearly all actives have AC50 up to about 26 µM;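 also: cells exposed to compound for 48 hours before readout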); settings: JHH-DIPG-1 glioma viability, CellTiter-Glo ATP luminescence
# [10] = growth inhibition of DIPG cells – cell-based, MIPE5.0 library, qHTS (AID 1347068; cut-off not given, nearly all actives have IC50 up to about 30 µM); settings: SU-DIPG-XXV viability
# [11] = tested on: Aerobactin synthetase IucA (Klebsiella pneumoniae, hypervirulent); test: biochemical IucA inhibition screen of LOPAC library by absorbance (AID 1346212); settings: IucA enzyme assay, absorbance (OD) readout; stronger effect = lower value;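 tested at 8 µM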;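 also: 100% = no compound wells and 0% = no enzyme wells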
# [12] = stronger effect = lower value, cell number ratio, induced over uninduced
# [13] = measured here: relative caspase fold change +Dox/-Dox
# [14] = measured here: total cells with miR-34 induction, stronger effect = lower value
# [15] = measured here: total cells without miR-34 induction
SMILES,period change [1],inhibition [2],fluorescence ratio (interference) [3],remaining activity [4],"fold change [5, 12]","fold change [5, 13]","cell count [5, 14]","cell count [5, 15]",outcome [6],z-score [7],outcome [8],outcome [9],outcome [10],remaining activity [11],fold change ([5]; stronger effect = lower value)
Cc1o[nH]c(=O)c1CC(N)C(=O)O (configuration not stated),-0.03 h (inactive),-4% (inactive),0.9 (inactive),111% (inactive) and 121% (inactive),0.968 (inactive) and 0.976 (inactive) and 0.969 (inactive),1.08 and 0.707 and 0.956,10200 and 8490 and 9480,10500 and 8700 and 9780,inactive,0.295 (inactive) and -0.475 (inactive) and -0.075 (inactive),–,–,–,–,–
C[C@H](Cc1ccc(OCC(=O)O)cc1)NC[C@H](O)c1cccc(Cl)c1,–,–,–,121% (inactive),0.941 (inactive),0.725,7990,8500,–,-0.27 (inactive),–,–,–,–,–
O=C(O)C1=CCCN(CCOC(c2ccc(C(F)(F)F)cc2)c2ccc(C(F)(F)F)cc2)C1,–,–,–,122% (inactive),0.921 (inactive),0.739,8210,8910,–,5.47 (active),inactive,inactive,inactive,–,–
CCOC(=O)c1ncn2c1[C@@H]1CCCN1C(=O)c1cc(OC)ccc1-2,-0.11 h (inactive),0% (inactive),1 (inactive),125% (inactive),–,0.593 and 0.443,9220 and 8750,8880 and 9080,inactive,0.505 (inactive) and 0.115 (inactive),–,–,–,110% (inactive),1.04 (inactive) and 0.964 (inactive)
N[C@@H](Cn1oc(=O)[nH]c1=O)C(=O)O,–,-2% (inactive),1 (inactive),106% (inactive),0.917 (inactive),0.755,8070,8800,inactive,-0.215 (inactive),–,–,–,109% (inactive),–
CCCN(CCC)C1CCc2ccc(O)cc2C1 (configuration not stated),0.255 h (inactive),-4% (inactive),1 (inactive),121% (inactive),–,0.963 and 0.686,10200 and 7960,10500 and 7600,inactive,-0.285 (inactive) and -0.13 (inactive),–,–,–,–,0.974 (inactive) and 1.05 (inactive)
COc1ccc(CNC(=O)/C=C/c2ccc3[nH]cc(CCN(C)C)c3c2)cc1,0.1 h (inactive),-1% (inactive),1 (inactive),97.5% (inactive),–,1.56 and 0.859,9510 and 8680,8780 and 9280,–,-0.155 (inactive) and -0.415 (inactive),–,–,–,111% (inactive),1.08 (inactive) and 0.935 (inactive)
Cc1ncc(CN2CC=C(c3ccccc3)CC2)c(N)n1,–,–,–,92.9% (inactive),0.973 (inactive),1.21,8940,9190,–,-0.505 (inactive),–,–,–,–,–
